Reference: ChEMBL document CHEMBL4513149, “CO-ADD screening of MMV (CH) - MMV compounds” (2021)
Hit rate of the full screen: of about 23,000 compounds, about 30 (0.1%) showed an effect of 50% or more. Only a selection was taken, and strong results are over-represented in it overall. Potency and affinity values are given separately.

tested on: Pseudomonas aeruginosa; conditions: Concentration 20 uM; ASSAY_TEST Inhibition of Bacterial Growth; detection method Absorption (OD600); MEDIA CAMHB; plate type 384well; NBS; CORNING #3640; time 18 hr

Compound	Inhibition
Cl.O=C(Nc1ccc(N2CCNCC2)nc1)c1oc(-c2ccccc2)nc1C(F)(F)F	-17.92%
N=C(N)c1ccc(-c2cc(-c3ccccc3)on2)cc1	13.36%
CC(C)=CCC/C(C)=C\CNCCNC1C2CC3CC(C2)CC1C3 (centres undefined)	27.33%
O=C(c1ccc(F)cc1)N(CCNc1ccccc1)c1ccccc1	12.58%
